Several values for one entry are separate records, joined by “and”; a condition that tells them apart may be missing. Identical values can stand only once. Screen size: about 5,500 compounds; about 2,000 (36%) were called active. Roughly 18% stayed inconclusive and do not appear here. Cut-off read from the data, not from the text of the source: active = normalized growth mostly below about 0.91 (no sharp cut-off); inconclusive = no clear call, values can overlap the other calls; inactive = mostly above about 0.92. The list shows a part of the results.
Assay: chemical genetic growth profiling, strain panel (AID 1159580);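 note: tested at 20 µM; growth read once vehicle control cultures reached saturation at 30 °C; 1 = growth at the plate median or of vehicle wells; lower values mean less growth of the strain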
Settings: S. cerevisiae deletion strains, growth OD

Measured: normalized growth

CCC(N)C(O)c1ccc(O)c(O)c1 (configuration not stated)
inactive: locus YAL013W, strain DEP1, active compounds read low 1.02 | locus YAL021C, strain ccr4, active compounds read low 1 | locus YAL026C, strain drs2, active compounds read low 0.987 | locus YAL030W, strain snc1, active compounds read low 0.986 | locus YBL061C, strain skt5, active compounds read low 0.99 | locus YBR009C, strain hhf1, active compounds read low 0.986 | locus YBR021W, strain FUR4, active compounds read low 0.995 | locus YBR023C, strain chs3, active compounds read low 0.994 | locus YBR171W, strain sec66, active compounds read low 0.976 | locus YBR229C, strain ROT2, active compounds read low 1.02 | locus YBR231C, strain swc5, active compounds read low 0.984 | locus YBR279W, strain paf1, active compounds read low 0.991 | locus YCL011C, strain gbp2, active compounds read low 0.996 | locus YCL016C, strain dcc1, active compounds read low 0.998 | locus YCL029C, strain bik1, active compounds read low 0.992 | locus YCL061C, strain MRC1, active compounds read low 0.991 | locus YCL069W, strain vba3, active compounds read low 1 | locus YCR088W, strain abp1, active compounds read low 0.997 | locus YDL005C, strain med2, active compounds read low 0.993 | locus YDL035C, strain GPR1, active compounds read low 1.02 | locus YDL040C, strain nat1, active compounds read low 0.99 | locus YDL074C, strain BRE1, active compounds read low 1 | locus YDL101C, strain DUN1, active compounds read low 1.01 | locus YDL134C, strain PPH21, active compounds read low 1 | locus YDL185W, strain tfp1, active compounds read low 0.968 | locus YDL192W, strain arf1, active compounds read low 0.998 | locus YDR001C, strain nth1, active compounds read low 0.99 | locus YDR069C, strain doa4, active compounds read low 0.981 | locus YDR101C, strain arx1, active compounds read low 0.995 | locus YDR137W, strain rgp1, active compounds read low 1.02 | locus YDR150W, strain NUM1, active compounds read low 1.02 | locus YDR159W, strain sac3, active compounds read low 0.965 | locus YDR162C, strain NBP2, active compounds read low 1.02 | locus YDR195W, strain ref2 0.931 | locus YDR297W, strain sur2, active compounds read low 0.991 | locus YDR318W, strain mcm21, active compounds read low 0.977 | locus YDR334W, strain swr1, active compounds read low 0.994 | locus YDR335W, strain msn5, active compounds read low 0.993 | locus YDR388W, active compounds read low 0.993 | locus YDR392W, strain spt3, active compounds read low 0.934 | locus YDR502C, strain sam2, active compounds read low 0.998 | locus YEL003W, strain gim4, active compounds read low 0.997 | locus YEL037C, strain rad23, active compounds read low 1.02 | locus YEL061C, strain CIN8 (second series), active compounds read low 0.988 | locus YEL061C, strain CIN8, active compounds read low 1.01 | locus YER015W, strain faa2, active compounds read low 0.984 | locus YER016W, strain bim1, active compounds read low 0.989 | locus YER110C, active compounds read low 0.985 | locus YER111C, strain swi4, active compounds read low 0.989 | locus YER155C, strain BEM2 (second series), active compounds read low 0.979 | locus YER155C, strain BEM2, active compounds read low 1.01 | locus YER167W, strain BCK2, active compounds read low 1.03 | locus YFR010W, strain ubp6, active compounds read low 0.983 | locus YGL078C, strain dbp3, active compounds read low 1 | locus YGL086W, strain mad1, active compounds read low 0.988 | locus YGL167C, strain pmr1, active compounds read low 0.985 | locus YGL173C, strain kem1, active compounds read low 0.998 | locus YGL227W, strain vid30, active compounds read low 0.983 | locus YGL240W, strain doc1, active compounds read low 0.96 | locus YGL248W, strain PDE1, active compounds read low 1.01 | locus YGL253W, strain hxk2, active compounds read low 1.01 | locus YGR078C, strain PAC10, active compounds read low 0.991 | locus YGR135W, strain pre9, active compounds read low 0.993 | locus YGR229C, strain SMI1, active compounds read low 1.02 | locus YGR252W, strain gcn5, active compounds read low 1.04 | locus YHR013C, strain ard1, active compounds read low 0.989 | locus YHR027C, strain rpn1, active compounds read low 0.985 | locus YHR030C, strain SLT2, active compounds read low 1.01 | locus YHR079C, strain IRE1 (second series), active compounds read low 0.986 | locus YHR079C, strain IRE1, active compounds read low 1.02 | locus YHR094C, strain hxt1, active compounds read low 0.988 | locus YHR129C, strain ARP1, active compounds read low 1.01 | locus YHR142W, strain chs7, active compounds read low 1.01 | locus YHR200W, strain rpn10, active compounds read low 0.994 | locus YIL066C, strain RNR3, active compounds read low 1.01 | locus YIL073C, strain SPO22, active compounds read low 1.03 | locus YIL125W, strain kgd1, active compounds read low 0.995 | locus YIR030C, strain dcg1, active compounds read low 0.987 | locus YJL092W, strain hpr5, active compounds read low 0.99 | locus YJL095W, strain BCK1 (second series), active compounds read low 0.991 | locus YJL095W, strain BCK1, active compounds read low 1 and 1.01 | locus YJL115W, strain asf1, active compounds read low 0.992 | locus YJL129C, strain trk1, active compounds read low 0.993 | locus YJL134W, strain LCB3, active compounds read low 1.01 | locus YJL154C, strain vps35, active compounds read low 0.993 | locus YJL164C, strain tpk1, active compounds read low 0.994 | locus YJL166W, strain qcr8, active compounds read low 0.988 | locus YJL168C, strain set2, active compounds read low 0.99 | locus YJL187C, strain SWE1 (second series), active compounds read low 0.996 | locus YJL187C, strain SWE1, active compounds read low 0.983 | locus YJR043C, strain POL32, active compounds read low 0.975 | locus YJR066W, strain TOR1, active compounds read low 0.983
